Experimental data: PubChem BioAssay
This is one part of the list. Active and inactive are the calls of the source.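 How the source made its calls, unless noted: active means mean inhibition above about 50% in the one-dose retest (limit read from the data); inactive means the rest.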

Key:
[1] = target: Sentrin-specific protease 8 (Homo sapiens) (UniProt Q96LD8); experiment: SENP8 protease inhibitors, retest, confirmation, biochemical, luminescence, single concentration (AID 488912;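 active means mean inhibition across replicates above about 50%, limit read from the data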); details: Recombinant SENP8, Z-RLRGG-aminoluciferin luminescence, 60 min; at 12.5 µM; stronger effect = higher value
Chain of Sentrin-specific protease 8 (Homo sapiens) (Q96LD8 whole entry, looked up): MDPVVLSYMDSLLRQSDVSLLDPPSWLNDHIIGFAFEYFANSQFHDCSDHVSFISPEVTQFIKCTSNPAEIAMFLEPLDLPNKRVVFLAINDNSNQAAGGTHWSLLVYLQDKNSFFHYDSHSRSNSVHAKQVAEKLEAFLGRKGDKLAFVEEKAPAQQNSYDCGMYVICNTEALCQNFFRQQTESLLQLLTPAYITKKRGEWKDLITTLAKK

[2] = target: Sentrin-specific protease 6 (Homo sapiens) (UniProt Q9GZR1); experiment: SENP6 protease inhibitors, confirmation, biochemical, luminescence, single concentration (AID 488915); details: recombinant SENP6, Z-RLRGG-aminoluciferin luminescence; at 12.5 µM; stronger effect = higher value
Chain of Sentrin-specific protease 6 (Homo sapiens) (Q9GZR1 628-1112 limits assumed): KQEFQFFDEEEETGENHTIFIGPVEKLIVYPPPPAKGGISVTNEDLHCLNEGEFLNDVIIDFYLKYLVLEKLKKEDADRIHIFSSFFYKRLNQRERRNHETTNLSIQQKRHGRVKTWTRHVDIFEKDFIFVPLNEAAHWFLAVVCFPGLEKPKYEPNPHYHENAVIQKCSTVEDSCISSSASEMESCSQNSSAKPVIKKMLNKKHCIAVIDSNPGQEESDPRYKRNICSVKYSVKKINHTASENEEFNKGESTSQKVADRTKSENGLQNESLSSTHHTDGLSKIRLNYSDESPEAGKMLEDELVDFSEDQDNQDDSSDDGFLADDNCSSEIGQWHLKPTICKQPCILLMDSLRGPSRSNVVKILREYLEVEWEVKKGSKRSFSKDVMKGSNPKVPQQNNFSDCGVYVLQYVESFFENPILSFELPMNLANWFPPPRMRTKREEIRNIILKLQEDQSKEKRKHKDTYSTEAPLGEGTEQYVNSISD

[3] = target: Sentrin-specific protease 7 (Homo sapiens) (UniProt Q9BQF6); experiment: SENP7 protease inhibitors, retest, confirmation, biochemical, luminescence, single concentration (AID 488917); details: recombinant SENP7, Z-RLRGG-aminoluciferin luminescence, 40 min; at 12.5 µM; stronger effect = higher value
Chain of Sentrin-specific protease 7 (Homo sapiens) (Q9BQF6 706-1050 limits assumed): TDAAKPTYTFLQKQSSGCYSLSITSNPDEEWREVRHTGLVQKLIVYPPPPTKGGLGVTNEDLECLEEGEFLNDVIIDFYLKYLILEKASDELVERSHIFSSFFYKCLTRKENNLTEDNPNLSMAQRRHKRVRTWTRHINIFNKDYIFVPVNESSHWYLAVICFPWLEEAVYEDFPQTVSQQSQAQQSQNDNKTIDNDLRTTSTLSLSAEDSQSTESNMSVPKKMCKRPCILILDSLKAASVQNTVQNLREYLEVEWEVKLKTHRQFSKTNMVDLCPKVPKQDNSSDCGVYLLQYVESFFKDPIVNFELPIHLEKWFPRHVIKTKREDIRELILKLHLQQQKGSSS

Caspase-3 (Homo sapiens) = Caspase-3 (Homo sapiens) (UniProt P42574); experiment: caspase-3 protease inhibitors, confirmation, selectivity assay for SENP inhibitor project, biochemical, single concentration (AID 488918;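 active means mean inhibition above about 50%, limit read from the data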;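 further: plate controls were enzyme with DMSO for no effect and wells without caspase-3 for full effect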); details: purified caspase-3, Z-DEVD-aminoluciferin luminescence, 60 min; at 12.5 µM; stronger effect = higher value
Chain of Caspase-3 (Homo sapiens) (P42574 28-227 limits assumed): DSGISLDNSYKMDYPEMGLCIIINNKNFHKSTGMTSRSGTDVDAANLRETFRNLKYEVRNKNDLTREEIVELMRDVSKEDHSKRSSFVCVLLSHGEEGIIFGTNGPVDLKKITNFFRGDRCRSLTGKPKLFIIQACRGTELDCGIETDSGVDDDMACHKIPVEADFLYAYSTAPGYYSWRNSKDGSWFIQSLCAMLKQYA

[4] = luciferase luminescence interference by compounds, confirmation, artefact control for SENP inhibitor project, biochemical, single concentration, SENP8 reaction pre-completed (AID 488919;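 active means mean inhibition above about 50% when retested at one dose, limit read from the data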;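 further: plate controls were DMSO wells with completed reaction for no effect and substrate without enzyme for full effect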); details: Pre-incubated SENP8/Z-RLRGG-aminoluciferin, at 12.5 µM, stronger effect = higher value
[5] = target: Tumor necrosis factor receptor superfamily member 10B (Homo sapiens) (UniProt O14763); experiment: caspase-8 TRAIL sensitization, hit retest, confirmation, cell-based, NB7+caspase-8, with/without TRAIL, luminescence panel (AID 651596; in the data active means activity above about 50%); details: NB7 neuroblastoma + caspase-8, TRAIL sensitization, luminescence viability, with TRAIL, mean of runs, at 10 µM, stronger effect = higher value
Chain of Tumor necrosis factor receptor superfamily member 10B (Homo sapiens) (O14763 whole entry, looked up): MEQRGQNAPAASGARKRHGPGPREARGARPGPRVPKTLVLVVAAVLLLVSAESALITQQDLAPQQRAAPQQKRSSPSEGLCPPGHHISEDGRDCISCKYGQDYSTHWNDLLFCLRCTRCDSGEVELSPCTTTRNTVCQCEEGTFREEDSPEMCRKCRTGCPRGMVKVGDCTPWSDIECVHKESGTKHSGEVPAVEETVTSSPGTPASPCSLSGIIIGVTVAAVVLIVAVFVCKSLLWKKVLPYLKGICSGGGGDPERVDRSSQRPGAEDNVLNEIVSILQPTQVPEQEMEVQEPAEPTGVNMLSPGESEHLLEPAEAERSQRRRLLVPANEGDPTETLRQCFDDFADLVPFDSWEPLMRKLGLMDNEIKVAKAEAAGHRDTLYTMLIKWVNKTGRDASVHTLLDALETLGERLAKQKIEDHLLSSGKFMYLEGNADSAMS

[6] = as above; details: NB7 neuroblastoma + caspase-8, without TRAIL, luminescence viability, without TRAIL, mean of runs, at 10 µM
[7] = inhibition of Brca1/Bard1 split-luciferase complementation, confirmation, counter-screen for Mdm2/MdmX interaction inhibitor project, luminescence, single concentration (AID 504668; call rule not given here); details: Brca1/Bard1 bimolecular luciferase complementation counterscreen, at 8 µM, stronger effect = higher value
[8] = Peg3 promoter reporter inhibitors, retest, confirmation, cell-based, HeLa, luciferase reporter, single concentration (AID 602417;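 active means at 20 µM dose, 40% or more inhibition averaged across four replicates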); details: HeLa PEG-Prom luciferase reporter, luminescence, overnight; at 20 µM; stronger effect = higher value
[9] = HIF-2a reporter inhibitor retest, confirmation, luminescence, 786-0 RCC cells (AID 651580;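 active means mean inhibition across four replicates of at least 40 percent at the single tested concentration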); details: HIF-2a luciferase reporter luminescence, overnight, at 18.8 µM, stronger effect = higher value
[10] = HIF-1a luciferase reporter signal reduction – MiaPaCa-2 cells, single concentration, counter-screen for HIF-2a inhibitor project, confirmation (AID 651589;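 active means mean inhibition of the reporter signal across four replicates at the single tested dose of 50% or more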); details: MiaPaCa-2 HIF-1a luciferase reporter, desferoxamine, overnight; at 18.8 µM; stronger effect = higher value
PEG-3 [11] = target: PEG-3 (UniProt Q6IN02); experiment: Peg3 promoter luciferase inhibitors, potency, dose response, cell-based, HeLa, CREF/GAPDH counter-screen panel (AID 624167); details: CREF/GAPDH counter-screens; HeLa PEG-Prom luciferase reporter, overnight, run 1, dose range 1, at 100 µM (top of the series) unless noted
Chain of PEG-3 (Q6IN02 whole entry, looked up): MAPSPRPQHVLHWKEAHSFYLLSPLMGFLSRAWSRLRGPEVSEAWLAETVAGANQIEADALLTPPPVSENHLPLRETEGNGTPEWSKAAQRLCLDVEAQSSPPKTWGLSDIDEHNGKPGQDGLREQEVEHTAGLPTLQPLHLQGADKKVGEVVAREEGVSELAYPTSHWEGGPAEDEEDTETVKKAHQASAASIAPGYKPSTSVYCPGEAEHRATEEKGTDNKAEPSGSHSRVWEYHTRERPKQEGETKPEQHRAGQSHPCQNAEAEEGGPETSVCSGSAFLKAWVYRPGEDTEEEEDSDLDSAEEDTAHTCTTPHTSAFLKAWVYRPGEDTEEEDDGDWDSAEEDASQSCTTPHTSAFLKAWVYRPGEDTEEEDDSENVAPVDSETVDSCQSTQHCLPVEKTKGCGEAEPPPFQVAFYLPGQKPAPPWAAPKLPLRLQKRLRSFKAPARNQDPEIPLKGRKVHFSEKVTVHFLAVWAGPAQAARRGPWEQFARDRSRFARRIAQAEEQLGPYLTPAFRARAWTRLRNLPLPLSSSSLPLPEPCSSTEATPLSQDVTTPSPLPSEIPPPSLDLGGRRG

PEG-3 [12] = target: PEG-3 (UniProt Q6IN02); experiment: as above; details: CREF/GAPDH counter-screens; HeLa PEG-Prom luciferase reporter, overnight, run 2, dose range 1, at 100 µM (top of the series) unless noted
[13] = target: Protein Mdm4 (Homo sapiens) + E3 ubiquitin-protein ligase Mdm2 (Homo sapiens) (UniProt O15151+Q00987); experiment: retested Mdm2-MdmX interaction blockers, confirmation, cell-based, luminescence, single concentration, set 2 (AID 504601;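 active means mean inhibition of the luminescence signal across two replicates at or above 26 percent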); details: SaOS-2 split-luciferase Mdm2/MdmX complementation, at 8 µM, stronger effect = higher value
Chain of Protein Mdm4 (Homo sapiens) + E3 ubiquitin-protein ligase Mdm2 (Homo sapiens) (O15151 whole entry, looked up, the tested form may be a part): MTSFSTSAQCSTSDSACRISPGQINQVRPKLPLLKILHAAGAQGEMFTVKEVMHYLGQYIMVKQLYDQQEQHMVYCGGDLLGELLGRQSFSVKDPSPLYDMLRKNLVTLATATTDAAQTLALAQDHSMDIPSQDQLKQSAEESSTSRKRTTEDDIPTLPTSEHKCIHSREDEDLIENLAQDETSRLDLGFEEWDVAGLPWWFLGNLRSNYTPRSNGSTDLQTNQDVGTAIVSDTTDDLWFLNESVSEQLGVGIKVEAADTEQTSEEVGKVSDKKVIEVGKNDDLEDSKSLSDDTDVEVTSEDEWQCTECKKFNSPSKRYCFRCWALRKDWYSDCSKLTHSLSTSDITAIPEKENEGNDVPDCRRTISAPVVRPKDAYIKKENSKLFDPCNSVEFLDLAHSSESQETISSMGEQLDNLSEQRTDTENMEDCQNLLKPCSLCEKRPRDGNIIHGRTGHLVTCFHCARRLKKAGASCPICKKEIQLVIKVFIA
Chain of Protein Mdm4 (Homo sapiens) + E3 ubiquitin-protein ligase Mdm2 (Homo sapiens) (Q00987 whole entry, looked up, the tested form may be a part): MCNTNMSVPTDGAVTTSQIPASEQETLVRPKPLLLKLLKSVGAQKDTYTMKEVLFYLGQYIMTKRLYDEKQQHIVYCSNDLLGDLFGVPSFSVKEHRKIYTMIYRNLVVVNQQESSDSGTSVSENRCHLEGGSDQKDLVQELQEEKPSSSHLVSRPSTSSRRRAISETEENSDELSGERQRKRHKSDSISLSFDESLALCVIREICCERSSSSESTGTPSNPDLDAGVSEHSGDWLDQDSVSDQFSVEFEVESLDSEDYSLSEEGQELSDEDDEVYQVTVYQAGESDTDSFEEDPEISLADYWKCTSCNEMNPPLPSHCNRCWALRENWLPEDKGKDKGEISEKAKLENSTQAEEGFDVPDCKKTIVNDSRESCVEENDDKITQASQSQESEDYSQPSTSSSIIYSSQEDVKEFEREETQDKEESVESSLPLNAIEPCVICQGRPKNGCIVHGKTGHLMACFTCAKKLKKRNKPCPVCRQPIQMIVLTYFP

[14] = target: Carboxy-terminal domain RNA polymerase II polypeptide A small phosphatase 1 (Homo sapiens) (UniProt Q9GZU7); experiment: Scp-1 binding by thermal shift, confirmation, orthogonal assay for Scp-1 inhibitor project, biophysical, differential scanning fluorimetry (AID 540329;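 active means substances whose mean melting-temperature shift, as a percentage of the reference inhibitor's shift, reaches about 5.3%, limit read from the data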;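 further: 0% = Tm of DMSO wells and 100% = Tm with sodium orthovanadate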); details: Recombinant SCP1, Sypro Orange thermal shift Tm; at 40 µM; stronger effect = higher value
Chain of Carboxy-terminal domain RNA polymerase II polypeptide A small phosphatase 1 (Homo sapiens) (Q9GZU7 76-261 limits assumed): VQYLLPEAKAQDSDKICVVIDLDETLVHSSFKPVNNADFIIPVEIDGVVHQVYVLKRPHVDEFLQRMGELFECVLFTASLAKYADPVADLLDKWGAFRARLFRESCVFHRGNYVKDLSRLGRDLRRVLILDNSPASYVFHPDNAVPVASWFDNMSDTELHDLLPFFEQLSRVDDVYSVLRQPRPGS

[15] = Apaf-1 inhibitors, single-dose retest, confirmation, biochemical, fluorescence, DEVD-Rh110, 20 µM (AID 504614;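 active means mean inhibition of at least 40% at 20 µM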;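 further: plate controls were DMSO wells for no effect and DEVD-CHO caspase inhibitor control wells for full effect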); details: reconstituted apoptosome, caspase-3 DEVD-Rh110 fluorescence; at 20 µM; stronger effect = higher value
[16] = Rh110 fluorescence interference by putative Apaf-1 inhibitors, confirmation, artefact control for Apaf-1 inhibitor project, biochemical, 20 µM (AID 504615;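 active means signal rise of 40% or more at 20 µM, treated as a fluorescence artifact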); details: quenched caspase reaction, at 20 µM, stronger effect = higher value
[17] = fluorescence interference of Apaf-1 inhibitor hits, dose response, artefact control for Apaf-1 inhibitor project (AID 588538; call rule not given here); details: fluorescence interference counterscreen, Apaf-1 assay format
[18] = target: COP9 signalosome complex subunit 5 (Homo sapiens) (UniProt Q92905); experiment: Csn5 deneddylation inhibitors, confirmation, biochemical, fluorescence polarization, single concentration, SCF-Nedd8OG substrate (AID 720654; in the data active means inhibition above about 50%;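 further: 0% = DMSO with enzyme and 100% = no enzyme wells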); details: Csn5 deneddylation of SCF-Nedd8OG, 90 min, at 16.6 µM, stronger effect = higher value
Chain of COP9 signalosome complex subunit 5 (Homo sapiens) (Q92905 whole entry, looked up, one chain of several): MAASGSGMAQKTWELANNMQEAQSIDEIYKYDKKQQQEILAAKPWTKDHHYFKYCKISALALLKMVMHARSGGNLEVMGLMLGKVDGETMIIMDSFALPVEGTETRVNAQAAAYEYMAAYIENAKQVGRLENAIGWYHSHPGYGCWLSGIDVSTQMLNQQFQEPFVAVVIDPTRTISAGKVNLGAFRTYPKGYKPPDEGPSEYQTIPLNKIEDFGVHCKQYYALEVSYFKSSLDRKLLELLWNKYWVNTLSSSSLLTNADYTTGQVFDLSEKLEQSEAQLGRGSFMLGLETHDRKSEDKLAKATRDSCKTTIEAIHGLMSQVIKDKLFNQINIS

[19] = target: 72 kDa type IV collagenase (Homo sapiens) (UniProt P08253); experiment: MMP-2 protease inhibition counter-screen, confirmation, counter-screen for CSN deneddylation inhibitor project, biochemical, fluorescence, single concentration (AID 720655;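 active means corrected plate-normalized z-score of 5 or more, or -5 or less, or inhibition of 15% or more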;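 further: plate controls were DMSO wells with enzyme for no effect and buffer wells lacking MMP-2 for full effect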); details: recombinant MMP-2, FRET substrate fluorescence, 60 min; at 16.6 µM
Prothrombin (Bos taurus) = Prothrombin (Bos taurus) (UniProt P00735); experiment: bovine thrombin inhibition counter-screen, confirmation, counter-screen for CSN deneddylation inhibitor project, biochemical, fluorescence polarization, single concentration (AID 720656;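 active means inhibition at or above a set limit, with a fluorescence interference ratio between 0.5 and a set maximum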); details: bovine thrombin cleavage of Ub4-pepOG, at 16.6 µM, stronger effect = higher value
Chain of Prothrombin (Bos taurus) (P00735 whole entry, looked up): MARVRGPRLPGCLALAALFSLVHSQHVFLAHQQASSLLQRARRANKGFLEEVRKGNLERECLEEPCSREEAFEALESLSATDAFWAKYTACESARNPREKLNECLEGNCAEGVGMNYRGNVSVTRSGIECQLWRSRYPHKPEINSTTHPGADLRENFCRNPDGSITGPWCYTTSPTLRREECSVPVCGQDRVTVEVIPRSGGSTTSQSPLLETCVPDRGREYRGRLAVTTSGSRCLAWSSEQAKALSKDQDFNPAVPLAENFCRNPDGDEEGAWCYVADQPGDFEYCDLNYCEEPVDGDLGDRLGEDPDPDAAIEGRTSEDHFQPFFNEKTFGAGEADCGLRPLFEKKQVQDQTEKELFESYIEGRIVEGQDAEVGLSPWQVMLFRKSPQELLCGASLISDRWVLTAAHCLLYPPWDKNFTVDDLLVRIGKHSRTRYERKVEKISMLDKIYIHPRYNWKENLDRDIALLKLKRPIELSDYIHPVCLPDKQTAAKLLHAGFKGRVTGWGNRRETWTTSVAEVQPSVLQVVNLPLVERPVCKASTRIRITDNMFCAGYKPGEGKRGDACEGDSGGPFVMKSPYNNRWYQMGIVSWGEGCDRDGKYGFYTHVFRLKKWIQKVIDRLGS

Rat fibroblasts (CREF) [20] = experiment: Peg3 promoter luciferase inhibitors, potency, dose response, cell-based, HeLa, CREF/GAPDH counter-screen panel (AID 624167); details: CREF/GAPDH counter-screens; run 1, dose range 1, at 100 µM (top of the series)
Rat fibroblasts (CREF) [21] = experiment: as above; details: CREF/GAPDH counter-screens; run 2, dose range 1, at 100 µM (top of the series)

Q: What does the source list for `COc1ccc(-c2cc3ccc(OCc4nn[nH]n4)cc3oc2=O)cc1`?
A: inhibition [1]: 64% (active); inhibition [2]: 63.1% (active); inhibition [3]: 87.3% (active); inhibition (Caspase-3 (Homo sapiens)): 66.2% (active); inhibition [4]: 70.6% (active); activity [5]: 58.8%; activity [6]: 56.2%

Q: Which inhibition [1] does the source give for `Cc1ccsc1C(=O)OCC(=O)c1cc(C)n(CC2CCCO2)c1C` (stereo unspecified) here?
A: 35.3% (inactive)

Q: And the inhibition [2]?
A: 97.2% (active)

Q: What about the inhibition [3] of the same compound?
A: 102% (active)

Q: What about the inhibition (Caspase-3 (Homo sapiens)) of the same compound?
A: 96.7% (active)

Q: What about the inhibition [4] of the same compound?
A: 58.8% (active)

Q: And the inhibition [7]?
A: 28.9% (active)

Q: What about the inhibition [8] of the same compound?
A: 80.8% (active)

Q: What about the inhibition [9] of the same compound?
A: 65.9% (active)

Q: And the inhibition [10]?
A: 80.2% (active)

Q: And the inhibition (PEG-3 [11])?
A: 96.8%

Q: What about the inhibition (PEG-3 [12]) of the same compound?
A: 92.7%

Q: What about the activity [5] of the same compound?
A: 74.5%

Q: What about the activity [6] of the same compound?
A: 68.1%

Q: Which inhibition [13] does the source give for `CC[C@]1(C(=O)OC)[C@H]2C(=O)N(Cc3ccccc3)C(=O)[C@H]2[C@H]2CN=C(SCc3ccc(Cl)cc3)N21` here?
A: 103% (active)

Q: For `CSc1ccc(/C=N/NC(=O)c2cccc(Cl)c2)cc1`, which inhibition [1] is on record?
A: 36.6% (inactive)

Q: And the inhibition [2]?
A: 96.5% (active)

Q: What about the inhibition [3] of the same compound?
A: 44.1% (inactive)

Q: And the inhibition (Caspase-3 (Homo sapiens))?
A: 93.6% (active)

Q: What about the inhibition [4] of the same compound?
A: 40.2% (inactive)

Q: What about the thermal shift relative to vanadate control [14] of the same compound?
A: 9.78% (active)

Q: For `CCOC(=O)c1c(-c2cccc(C)c2)csc1NC(=O)c1c(-c2ccccc2)noc1C`, which inhibition [13] is on record?
A: 101% (active)

Q: With `CCOc1ccc(-c2nnc(-c3ccco3)o2)cc1` as the compound, how does the inhibition [1] read?
A: 5.3% (inactive)

Q: What about the inhibition [2] of the same compound?
A: 72.1% (active)

Q: And the inhibition [3]?
A: 79% (active)

Q: And the inhibition (Caspase-3 (Homo sapiens))?
A: 73.8% (active)

Q: What about the inhibition [4] of the same compound?
A: 15.9% (inactive)

Q: What about the activity [5] of the same compound?
A: 52.5%

Q: What about the activity [6] of the same compound?
A: 56.5%

Q: Which inhibition [1] does the source give for `O=c1c2cc(-c3ccccc3)sc2nc2n1N=C(c1cccs1)CS2` here?
A: 11.6% (inactive)

Q: What about the inhibition [2] of the same compound?
A: 3.2% (inactive)

Q: What about the inhibition [3] of the same compound?
A: -0.5% (inactive)

Q: And the inhibition (Caspase-3 (Homo sapiens))?
A: 8.2% (inactive)

Q: What about the inhibition [4] of the same compound?
A: 3.2% (inactive)

Q: And the thermal shift relative to vanadate control [14]?
A: 11.4% (active)

Q: What about the activity [5] of the same compound?
A: 63.5%

Q: What about the activity [6] of the same compound?
A: 57.9%

Q: For `COc1ccc(C(=O)NC2CCCc3c2cnn3-c2cccc(C)c2C)c(OC)n1` (stereo unspecified), which inhibition [13] is on record?
A: 102% (active)

Q: With `Clc1ccc(C2=CSC3=Nc4cccc5cccc(c45)N23)cc1` as the compound, how does the inhibition [1] read?
A: 1.7% (inactive)

Q: What about the inhibition [2] of the same compound?
A: 55.9% (active)

Q: What about the inhibition [3] of the same compound?
A: 7.2% (inactive)

Q: And the inhibition (Caspase-3 (Homo sapiens))?
A: -5.7% (inactive)

Q: And the inhibition [4]?
A: -2.1% (inactive)

Q: And the inhibition [15]?
A: 62.8% (active)

Q: And the activation (fluorescence interference) [16]?
A: -1.7% (inactive)

Q: And the IC50 [17]?
A: > 100 µM (inactive)

Q: With `CCOc1cc(N2CCOCC2)c(OCC)cc1NC(=O)COc1cccc2cccnc12` as the compound, how does the inhibition [13] read?
A: 92.7% (active)

Q: Which inhibition [1] does the source give for `CC(C)n1cnc2c(NCc3ccccc3)cc(OCC3CCN(C)CC3)cc21` here?
A: 57.7% (active)

Q: What about the inhibition [2] of the same compound?
A: 75.3% (active)

Q: And the inhibition [3]?
A: 35.5% (inactive)

Q: What about the inhibition (Caspase-3 (Homo sapiens)) of the same compound?
A: 6.2% (inactive)

Q: What about the inhibition [4] of the same compound?
A: -4.2% (inactive)

Q: What about the inhibition [15] of the same compound?
A: 78.1% (active)

Q: What about the activation (fluorescence interference) [16] of the same compound?
A: -0.65% (inactive)

Q: What about the IC50 [17] of the same compound?
A: > 100 µM (inactive)

Q: Which inhibition [1] does the source give for `O=C(CSC(=S)N1CCOCC1)c1ccccc1` here?
A: 79.2% (active)

Q: What about the inhibition [2] of the same compound?
A: 77.6% (active)

Q: What about the inhibition [3] of the same compound?
A: 94.1% (active)

Q: What about the inhibition (Caspase-3 (Homo sapiens)) of the same compound?
A: 88.1% (active)

Q: And the inhibition [4]?
A: 77% (active)

Q: And the activity [5]?
A: 46.8%

Q: What about the activity [6] of the same compound?
A: 55.2%

Q: With `CCN1C(=O)c2cccc3c(N)ccc1c23` as the compound, how does the inhibition [1] read?
A: 22% (inactive)

Q: What about the inhibition [2] of the same compound?
A: 41.5% (inactive)

Q: And the inhibition [3]?
A: 15.6% (inactive)

Q: What about the inhibition (Caspase-3 (Homo sapiens)) of the same compound?
A: 2.1% (inactive)

Q: And the inhibition [4]?
A: -6.4% (inactive)

Q: What about the inhibition [15] of the same compound?
A: 70.1% (active)

Q: And the activation (fluorescence interference) [16]?
A: 2.39% (inactive)

Q: What about the IC50 [17] of the same compound?
A: > 100 µM (inactive)

Q: Which inhibition [1] does the source give for `CC(=C/c1ccccc1)/C=N/NC(=O)c1cc(C)oc1C` here?
A: 14.3% (inactive)

Q: And the inhibition [2]?
A: 46.8% (inactive)

Q: What about the inhibition [3] of the same compound?
A: 23.5% (inactive)

Q: And the inhibition (Caspase-3 (Homo sapiens))?
A: 86.4% (active)

Q: And the inhibition [4]?
A: -2.7% (inactive)

Q: And the activity [5]?
A: 58.5%

Q: What about the activity [6] of the same compound?
A: 63.6%

Q: Which inhibition [1] does the source give for `COc1cc(/C=C(\C#N)c2nc3ccccc3[nH]2)ccc1O` here?
A: 95.1% (active)

Q: And the inhibition [2]?
A: 95.1% (active)

Q: And the inhibition [3]?
A: 101% (active)

Q: And the inhibition (Caspase-3 (Homo sapiens))?
A: 93.4% (active)

Q: What about the inhibition [4] of the same compound?
A: 66.5% (active)

Q: And the inhibition [18]?
A: 78.1% (active)

Q: And the inhibition [19]?
A: -18.3% (inactive)

Q: What about the inhibition (Prothrombin (Bos taurus)) of the same compound?
A: 62.2% (active)

Q: Which inhibition [1] does the source give for `Cc1ccc2nc(-c3ccc(Br)cc3)cn2c1` here?
A: 7.3% (inactive)

Q: What about the inhibition [2] of the same compound?
A: 34.4% (inactive)

Q: What about the inhibition [3] of the same compound?
A: 70% (active)

Q: And the inhibition (Caspase-3 (Homo sapiens))?
A: 51.5% (active)

Q: And the inhibition [4]?
A: -8.6% (inactive)

Q: What about the inhibition [8] of the same compound?
A: 49.5% (active)

Q: And the inhibition (PEG-3 [11])?
A: 101%

Q: What about the inhibition (PEG-3 [12]) of the same compound?
A: 88.9%

Q: What about the inhibition (Rat fibroblasts (CREF) [20]) of the same compound?
A: 93.6%

Q: What about the inhibition (Rat fibroblasts (CREF) [21]) of the same compound?
A: 85.5%
